Screening results as filed in PubChem.
The list is not random: actives were taken first. Their share in the collection is about 1.4%.
Sa ugtP lethal – compounds lethal to S. aureus RN4220 ugtP deletion mutant; OD600 growth, 16 h; growth inhibition, % (test concentration not listed); 0.54% of 330,000 active; AID 1259309; in the data active = growth inhibition above about 68%;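 note: plate controls were untreated wells for no effect and antibiotic for full effect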
RN4220 kill – kills Staphylococcus aureus RN4220; S. aureus RN4220 growth, OD600, 16 h; inhibition, % (concentration not given with the values); 0.33% of 330,000 active; AID 1259311; in the data active = inhibition above about 85%;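 note: plate controls were untreated cells for no effect and reference antibiotic for full effect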
PriA SSB inh – inhibitors of Klebsiella pneumoniae PriA binding to SSB C-terminal tail. AlphaScreen SSBct-PriA binding, biotinylated peptide. inhibition, % at 33 µM. 0.6% of 430,000 active. AID 1272365; in the data active = inhibition mostly above about 37%, no sharp cut-off; inactive = mostly below about 20%;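 note: plate controls were negative control peptide for no effect and reference peptide for full effect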
Mtb hypoxia rep – inhibitors of hypoxia-regulated fluorescent reporter in Mycobacterium tuberculosis; fluorescence inhibition, % (test concentration not listed); M. tuberculosis hypoxia-regulated fluorescent reporter, fluorescence; 0.1% of 300,000 active; in the data active = fluorescence inhibition mostly above about 23%, no sharp cut-off; inactive = mostly below about 17%
CCHF vOTU inh-1 – CCHFV vOTU protease inhibition. Pep-AMC fluorescence. inhibition, % at 11.5 µM. 0.55% of 370,000 active; note: 0% = vehicle wells with enzyme and 100% = no enzyme wells
CCHF vOTU inh-2 – confirmation of CCHF virus vOTU protease inhibitors. shares compounds with CCHF vOTU inh-1. 17% of 1,900 active. inhibition, % at 11.5 µM. Recombinant CCHFV vOTU, Pep-AMC fluorescence
An asterisk follows results filed as active; / = no result given. Cut-off read from the data, not from the text of the source, unless noted: active = inhibition above about 30%; inactive = the rest.

SMILES	Sa ugtP lethal	RN4220 kill	PriA SSB inh	Mtb hypoxia rep	CCHF vOTU inh-1	CCHF vOTU inh-2
CC(C)CCCCCCNC(=S)Nc1ccc(S(=O)(=O)N2CCOCC2)cc1	-8.1	12.6	-10.0	-1.1	31.0*	10.9
O=C(CN1CCCCC1)c1ccc(F)cc1	-3.8	1.8	-5.8	5.8	-4.2	/
COc1ccccc1N1CCN(S(=O)(=O)c2ccc3c4c(cccc24)C(=O)N3C)CC1	4.0	1.2	/	/	/	/
O=C(Nc1cccc(Cl)c1)Nc1ccnc(-c2cccnc2)n1	-22.7	-1.8	-9.9	-4.2	31.5*	-20.4
O=C(COC(=O)c1ccccc1Br)NCC1CCCCC1	-4.0	-0.4	-3.8	-3.0	-13.7	/
COC(=O)c1sc(N2C(=O)C(O)=C(C(=O)c3ccc(C)o3)C2c2ccc([N+](=O)[O-])cc2)nc1C (centres undefined)	5.4	5.1	7.9	6.6	31.4*	-1.4
O=C(NCc1ccco1)c1ccccc1Nc1ccc(F)cc1	-5.7	-1.1	2.2	-9.9	31.1*	-5.3
O=C(CN1C(=O)NC2NC(=O)NC21)NN=Cc1ccc(F)cc1 (centres undefined)	1.6	1.8	-0.6	5.2	/	/
COCCn1c(SCC(=O)NN2C(=O)NC(C)(c3ccccc3)C2=O)nnc1-c1ccncc1 (centres undefined)	3.2	2.8	-1.0	-0.8	34.8*	-21.0
O=C1C=CC(=O)c2c(O)c(N3CCN(CCO)CC3)c(Cl)c(O)c21	/	/	14.1	/	101.7*	97.8*
CC(C)(C)c1ccc(S(=O)(=O)Nc2ccc(-c3ccc(NS(=O)(=O)c4ccc(C(C)(C)C)cc4)cc3)cc2)cc1	/	/	-11.0	/	/	/
Cc1ccc(C(=O)NC2(O)C(=O)c3ccccc3C2=O)cc1C	-2.9	-0.2	0.8	2.3	49.2*	27.4
CC(=NNC(=O)c1ccoc1C)C12CC3CC(CC(C3)C1)C2	-6.5	2.0	-2.4	-3.5	/	/
O=C1N=C(N2C=CC(=C3C=CNC=C3)C=C2)/C(=C/N=NC(=O)c2ccccc2)S1	-1.7	2.4	/	24.6	40.9*	-4.3
O=C1Nc2ccccc2N=C(c2ccc3c(c2)OCO3)C1N(C(=O)c1ccc2ccccc2c1)C1CC1 (centres undefined)	/	/	/	/	32.0*	-4.8
CCCCC[C@@H](C)N1C[C@@H](COCc2ccccc2)Oc2cc(N3CC[C@@H](N(C)C)C3)ccc2S1(=O)=O	/	/	/	/	34.7*	1.6
O=S(=O)(Nc1cc2nc3ccccc3nc2n1Cc1ccccc1)c1ccc(Cl)cc1	-16.3	-1.9	14.9	5.5	111.3*	67.2*
CCN(CC(=O)Nc1ccccc1C(F)(F)F)CC(=O)c1[nH]c(C)c(C(C)=O)c1C	/	/	/	/	38.1*	-16.6
COc1ccc(N=NC2=C(O)CC(C)(C)CC2=O)cc1	17.8	6.0	1.9	/	31.7*	3.7
O=C1NC(=Nc2ccccc2)S/C1=C\c1ccccc1	-14.5	2.4	4.8	4.0	6.7	/
Cc1ccc(NC(=S)Nc2cccc3cnccc23)cc1	6.2	3.1	10.3	16.1	11.8	/
Fc1cccc(Cl)c1Cn1nnc(-c2ccc(N3CCOCC3)cc2)n1	-3.3	0.9	-2.0	1.1	-0.7	/
O=C1Nc2ccccc2N=C(c2ccc3c(c2)OCO3)C1N(C(=O)c1ccnc2ccccc12)c1ccccc1 (centres undefined)	/	/	/	/	14.9	/
CC1=NN(c2ccccc2)C(=O)C1N=Nc1ccccc1 (centres undefined)	-14.9	1.0	30.8	5.6	9.6	/
CN1OC[C@@H]2CN(C(=O)c3ccc([N+](=O)[O-])cc3)[C@H](c3ccccc3Br)C[C@@H]21	/	/	/	/	38.9*	-16.0
SMILES	Sa ugtP lethal	RN4220 kill	PriA SSB inh	Mtb hypoxia rep	CCHF vOTU inh-1	CCHF vOTU inh-2
Cc1ccc(S(=O)(=O)N=C2C=C(NS(=O)(=O)c3ccccc3)C(=O)c3ccccc32)cc1	/	/	-3.1	/	/	/
C/C(=N/Nc1ccccc1[N+](=O)[O-])c1ccc(C)c([N+](=O)[O-])c1	/	/	/	/	11.9	/
COc1ccc(OCc2cc(C(=O)NC3CCOC(C)(C)C3)no2)c2ccccc12 (centres undefined)	/	/	/	/	43.1*	21.8
Cc1ccc(NC(=O)c2ccccc2NS(=O)(=O)c2ccc(Cl)s2)cc1S(=O)(=O)N1CCOCC1	28.1	30.5	-1.4	0.4	30.7*	9.2
CC1CC1C(=O)N1CCN(S(=O)(=O)c2cc(C(F)(F)F)cc(C(F)(F)F)c2)CC1 (centres undefined)	96.1*	86.5*	-12.8	5.8	30.1*	-10.8
O=C(CNc1cccc2ccccc12)N/N=C/c1ccc([N+](=O)[O-])o1	/	/	/	/	16.6	/
CCO/C(=C/c1sc2ccc(OC)cc2[n+]1CCCS(=O)(=O)[O-])CC	-0.7	1.5	-2.2	13.0	17.5	/
